Reference: PubChem BioAssay (NCI)
About 79,000 compounds went through this panel and 15% of them were active in at least one assay; those are over-represented in the sample as a whole. Active and inactive are the calls of the source. No stated cut-off is given here; in the data, active means growth inhibition above about 70%; inactive means the rest.

What was measured:
[1] = NCI Yeast Anticancer Drug Screen. Data for the rad50 strain (AID 155);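 further: 0% = growth of vehicle-only cultures of the same strain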; settings: S. cerevisiae rad50 strain growth inhibition, active compounds read high
Summary of the method: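 Compounds were tested on a yeast strain with an engineered DNA damage repair alteration; the reported value is growth inhibition normalised to vehicle treatment.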

[2] = NCI Yeast Anticancer Drug Screen. Data for the mec2-1 strain (AID 157); settings: S. cerevisiae mec2-1 strain, active compounds read high
Summary of the method: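 mec2-1 yeast strain, carrying an alteration in DNA damage repair or cell cycle control, was exposed to compounds; growth inhibition was measured relative to vehicle-treated controls.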

[3] = NCI Yeast Anticancer Drug Screen. Data for the sgs1 mgt1 strain (AID 161);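 further: 0% = growth of cultures given vehicle only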; settings: S. cerevisiae sgs1 mgt1 strain, active compounds read high
Summary of the method: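 Growth of a repair-deficient yeast mutant was monitored after compound treatment and expressed as inhibition relative to vehicle-treated cultures.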

[4] = NCI Yeast Anticancer Drug Screen. Data for the cln2 rad14 strain (AID 165);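 further: 0% = growth equal to vehicle treated cultures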; settings: S. cerevisiae cln2 rad14 strain, active compounds read high
Summary of the method: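 Yeast carrying cln2 and rad14 alterations (cell cycle control and DNA damage repair) were exposed to compounds. Growth inhibition was measured against vehicle-treated controls.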

[5] = NCI Yeast Anticancer Drug Screen. Data for the bub3 strain (AID 167); settings: S. cerevisiae bub3 mutant strain, active compounds read high
Summary of the method: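 Growth of a checkpoint-deficient yeast mutant is measured after compound exposure. Values represent inhibition relative to vehicle.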

[6] = NCI Yeast Anticancer Drug Screen. Data for the mlh1 rad18 strain (AID 175); settings: S. cerevisiae mlh1 rad18 strain growth inhibition, active compounds read high
Summary of the method: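 Growth inhibition of the yeast strain was measured after compound exposure and expressed relative to vehicle-treated controls. The strain carries defined defects in DNA damage repair.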

[7] = at 5.0 µM (retest, dose inferred, filed as 0.5)
[8] = at 50.0 µM (retest, dose inferred, filed as 5.0)

Measured: growth inhibition

NC(CSC1(c2ccc(Cl)cc2)c2ccccc2-c2ccccc21)C(=O)O (stereo not given)
active: [5]; at 50.0 µM 91.2% | [6]; at 50.0 µM 74.8%
inactive: [1]; [7] 16% | [1]; [8] 68% | [1]; at 50.0 µM 68% | [2]; [7] 8% | [2]; [8] 51% | [2]; at 50.0 µM 61.9% | [3]; [7] -1% | [3]; [8] 22% | [3]; at 50.0 µM 35.1% | [4]; [7] -15% | [4]; [8] 59% | [4]; at 50.0 µM 43.8% | [5]; [7] 1% | [5]; [8] 44% | [6]; [7] -2% | [6]; [8] 55%

O=c1c(SSc2coc3ccccc3c2=O)coc2ccccc12
inactive: [1]; [7] 22% | [2]; [7] 27% | [3]; [7] 27% | [4]; [7] 42% | [5]; [7] 13% | [6]; [7] 17%
active: [1]; [8] 99% | [1]; at 50.0 µM 94.4% | [2]; [8] 96% | [2]; at 50.0 µM 96.3% | [3]; [8] 98% | [3]; at 50.0 µM 87.5% | [4]; [8] 94% | [4]; at 50.0 µM 91.3% | [5]; [8] 94% | [5]; at 50.0 µM 71.9% | [6]; [8] 97% | [6]; at 50.0 µM 93.5%

CCCCCCCCCCCCCCCC[NH][Ge]([NH]CCCCCCCCCCCCCCCC)([NH]CCCCCCCCCCCCCCCC)[NH]CCCCCCCCCCCCCCCC
active: [1]; [7] 98% | [1]; [8] 96% | [1]; at 50.0 µM 87.4% | [2]; [7] 99% | [2]; [8] 97% | [2]; at 50.0 µM 91.5% | [3]; [7] 99% | [3]; [8] 96% | [3]; at 50.0 µM 90.2% | [4]; [7] 99% | [4]; [8] 96% | [4]; at 50.0 µM 89.2% | [5]; [7] 99% | [5]; [8] 97% | [5]; at 50.0 µM 87.2% | [6]; [7] 98% | [6]; [8] 95% | [6]; at 50.0 µM 87.2%

CCO/C=C1N=C(/C=C/c2ccc(Cl)cc2)OC/1=O
inactive: [1]; [7] 5% | [1]; [8] 31% | [1]; at 50.0 µM 28.4% | [2]; [7] 7% | [2]; [8] 13% | [2]; at 50.0 µM 32.8% | [3]; [7] 14% | [3]; [8] 19% | [3]; at 50.0 µM 47% | [4]; [7] 8% | [4]; [8] 43% | [4]; at 50.0 µM -38.7% | [5]; [7] 14% | [5]; [8] 29% | [5]; at 50.0 µM 22.6% | [6]; [7] 1% | [6]; [8] 25% | [6]; at 50.0 µM 40.8%

O=C1C2CCCC3CCCC(C(=O)N1O)C32 (stereo not given)
inactive: [4]; [7] 52% | [4]; [8] 69%
active: [1]; [7] 89% | [1]; [8] 96% | [1]; at 50.0 µM 91.9% | [2]; [7] 90% | [2]; [8] 98% | [2]; at 50.0 µM 93% | [3]; [7] 70% | [3]; [8] 94% | [3]; at 50.0 µM 93.5% | [4]; at 50.0 µM 74.7% | [5]; [7] 93% | [5]; [8] 97% | [5]; at 50.0 µM 92% | [6]; [7] 87% | [6]; [8] 97% | [6]; at 50.0 µM 90.3%

COc1cnc2cc3c4c(cccc4c2c1)NC3=O
inactive: [2]; [7] 51% | [3]; [7] 55% | [4]; [7] 43% | [5]; [7] 51%
active: [1]; [7] 87% | [1]; [8] 91% | [1]; at 50.0 µM 80% | [2]; [8] 89% | [2]; at 50.0 µM 82.2% | [3]; [8] 92% | [3]; at 50.0 µM 79.7% | [4]; [8] 83% | [4]; at 50.0 µM 75% | [5]; [8] 87% | [5]; at 50.0 µM 80.8% | [6]; [7] 75% | [6]; [8] 91% | [6]; at 50.0 µM 86%

O=C(N/N=C/c1cc(Cl)cc(Cl)c1O)c1ccccc1
inactive: [1]; [7] 39% | [1]; [8] 22% | [1]; at 50.0 µM 69.9% | [2]; [7] 41% | [2]; [8] 36% | [2]; at 50.0 µM 57.5% | [3]; [7] 55% | [3]; [8] 48% | [3]; at 50.0 µM 69.6% | [4]; [7] 14% | [4]; [8] 1% | [4]; at 50.0 µM 33.6% | [5]; [7] 46% | [5]; [8] 30% | [6]; [7] 45% | [6]; [8] 40% | [6]; at 50.0 µM 69.8%
active: [5]; at 50.0 µM 71.6%

CN(C)CC1CCC2=C(C1=O)C(c1ccc(Cl)c(Cl)c1)C1=C(CCC(CN(C)C)C1=O)O2 (stereo not given)
active: [1]; at 50.0 µM 75.5%
inactive: [1]; [7] 14% | [1]; [8] 11% | [2]; [7] -4% | [2]; [8] -13% | [2]; at 50.0 µM 49.9% | [3]; [7] -5% | [3]; [8] 19% | [3]; at 50.0 µM 47.6% | [4]; [7] 6% | [4]; [8] -3% | [4]; at 50.0 µM -17.2% | [5]; [7] -5% | [5]; [8] 2% | [5]; at 50.0 µM 3.75% | [6]; [7] 4% | [6]; [8] 1% | [6]; at 50.0 µM 48.5%

CCC[CH2][Sn]([CH2]CCC)([O]C(=O)c1cc(F)ccc1F)[O][Sn]([CH2]CCC)([CH2]CCC)[O]C(=O)c1cc(F)ccc1F
inactive: [1]; at 50.0 µM 65.3% | [2]; at 50.0 µM 69.3% | [3]; at 50.0 µM 63.2% | [4]; at 50.0 µM 57.5%
active: [1]; [7] 83% | [1]; [8] 94% | [2]; [7] 87% | [2]; [8] 97% | [3]; [7] 85% | [3]; [8] 96% | [4]; [7] 74% | [4]; [8] 90% | [5]; [7] 93% | [5]; [8] 97% | [5]; at 50.0 µM 81% | [6]; [7] 89% | [6]; [8] 96% | [6]; at 50.0 µM 85.9%

C/C=C(\C)C(=O)OC1C2C(C)=CC(=O)C(O)C2(C)C2C3(O)OCC24C1OC(=O)C(O)C4C(C)C3O (stereo not given)
active: [1]; at 50.0 µM 84.2% | [2]; at 50.0 µM 72.5% | [3]; at 50.0 µM 71.7% | [4]; at 50.0 µM 78.5% | [5]; at 50.0 µM 75.8%
inactive: [1]; [7] -2% | [1]; [8] 54% | [2]; [7] 15% | [2]; [8] 30% | [3]; [7] 9% | [3]; [8] 42% | [4]; [7] 8% | [4]; [8] 67% | [5]; [7] -13% | [5]; [8] 51% | [6]; [7] -33% | [6]; [8] 66% | [6]; at 50.0 µM 34.5%
